# Test results taken from PubChem BioAssay AID1159580 (chemical genetic matrix, 2015).
# Out of some 5,500 compounds screened, about 2,000 (36%) were called active. Another 18% or so got no clear call; they are omitted. This is one part of the list. A number with no mark means an inactive call. Rule as the data show it: active = normalized growth mostly below about 0.91 (no sharp cut-off); inconclusive = no clear call, values can overlap the other calls; inactive = mostly above about 0.92.
# Test: chemical genetic growth profiling, strain panel (AID 1159580);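 also: tested at 20 µM; growth read once vehicle control cultures reached saturation at 30 °C; 1 = growth at the plate median or of vehicle wells; lower values mean less growth of the strain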
# Details: S. cerevisiae deletion strains, growth OD
smiles,measurement,setting,value
C#CCCCCCCCCCCCC(=O)CC(O)COC(C)=O (centres undefined),normalized growth,"locus YAL013W, strain DEP1, active compounds read low",0.909 (active)
same,normalized growth,"locus YAL021C, strain ccr4, active compounds read low",0.964
same,normalized growth,"locus YAL026C, strain drs2, active compounds read low",0.982
same,normalized growth,"locus YAL030W, strain snc1, active compounds read low",0.983
same,normalized growth,"locus YBL061C, strain skt5, active compounds read low",0.977
same,normalized growth,"locus YBR009C, strain hhf1, active compounds read low",0.991
same,normalized growth,"locus YBR021W, strain FUR4, active compounds read low",0.91
same,normalized growth,"locus YBR023C, strain chs3, active compounds read low",0.978
same,normalized growth,"locus YBR171W, strain sec66, active compounds read low",0.963
same,normalized growth,"locus YBR229C, strain ROT2, active compounds read low",0.953
same,normalized growth,"locus YBR231C, strain swc5, active compounds read low",0.977
same,normalized growth,"locus YBR279W, strain paf1, active compounds read low",0.986
same,normalized growth,"locus YCL011C, strain gbp2, active compounds read low",0.936
same,normalized growth,"locus YCL016C, strain dcc1, active compounds read low",0.984
same,normalized growth,"locus YCL029C, strain bik1, active compounds read low",0.901 (active)
same,normalized growth,"locus YCL061C, strain MRC1, active compounds read low",0.999
same,normalized growth,"locus YCL069W, strain vba3, active compounds read low",0.975
same,normalized growth,"locus YCR088W, strain abp1, active compounds read low",0.974
same,normalized growth,"locus YDL005C, strain med2, active compounds read low",0.967
same,normalized growth,"locus YDL035C, strain GPR1, active compounds read low",0.8 (active)
same,normalized growth,"locus YDL040C, strain nat1, active compounds read low",0.99
same,normalized growth,"locus YDL074C, strain BRE1, active compounds read low",0.622 (active)
same,normalized growth,"locus YDL101C, strain DUN1, active compounds read low",0.84 (active)
same,normalized growth,"locus YDL134C, strain PPH21, active compounds read low",0.807 (active)
same,normalized growth,"locus YDL185W, strain tfp1, active compounds read low",0.959
same,normalized growth,"locus YDL192W, strain arf1, active compounds read low",0.912 (active)
same,normalized growth,"locus YDR001C, strain nth1, active compounds read low",0.991
same,normalized growth,"locus YDR069C, strain doa4, active compounds read low",0.966
same,normalized growth,"locus YDR101C, strain arx1, active compounds read low",0.881 (active)
same,normalized growth,"locus YDR137W, strain rgp1, active compounds read low",0.854
same,normalized growth,"locus YDR150W, strain NUM1, active compounds read low",0.964
same,normalized growth,"locus YDR159W, strain sac3, active compounds read low",0.989
same,normalized growth,"locus YDR162C, strain NBP2, active compounds read low",0.642 (active)
same,normalized growth,"locus YDR195W, strain ref2",1.04
same,normalized growth,"locus YDR297W, strain sur2, active compounds read low",0.979
same,normalized growth,"locus YDR318W, strain mcm21, active compounds read low",0.819 (active)
same,normalized growth,"locus YDR334W, strain swr1, active compounds read low",0.98
same,normalized growth,"locus YDR335W, strain msn5, active compounds read low",0.973
same,normalized growth,"locus YDR388W, active compounds read low",0.975
same,normalized growth,"locus YDR392W, strain spt3, active compounds read low",0.476 (active)
same,normalized growth,"locus YDR502C, strain sam2, active compounds read low",0.799 (active)
same,normalized growth,"locus YEL003W, strain gim4, active compounds read low",0.951
same,normalized growth,"locus YEL037C, strain rad23, active compounds read low",0.979
same,normalized growth,"locus YEL061C, strain CIN8 (second series), active compounds read low",0.98
same,normalized growth,"locus YEL061C, strain CIN8, active compounds read low",0.855 (active)
same,normalized growth,"locus YER015W, strain faa2, active compounds read low",0.991
same,normalized growth,"locus YER016W, strain bim1, active compounds read low",0.99
same,normalized growth,"locus YER110C, active compounds read low",0.967
same,normalized growth,"locus YER111C, strain swi4, active compounds read low",0.964
same,normalized growth,"locus YER155C, strain BEM2 (second series), active compounds read low",0.9
same,normalized growth,"locus YER155C, strain BEM2, active compounds read low",0.585 (active)
same,normalized growth,"locus YER167W, strain BCK2, active compounds read low",0.807 (active)
same,normalized growth,"locus YFR010W, strain ubp6, active compounds read low",0.974
same,normalized growth,"locus YGL078C, strain dbp3, active compounds read low",0.916 (active)
same,normalized growth,"locus YGL086W, strain mad1, active compounds read low",0.867 (active)
same,normalized growth,"locus YGL167C, strain pmr1, active compounds read low",0.991
same,normalized growth,"locus YGL173C, strain kem1, active compounds read low",0.979
same,normalized growth,"locus YGL227W, strain vid30, active compounds read low",0.974
same,normalized growth,"locus YGL240W, strain doc1, active compounds read low",0.969
same,normalized growth,"locus YGL248W, strain PDE1, active compounds read low",0.788 (active)
same,normalized growth,"locus YGL253W, strain hxk2, active compounds read low",0.981
same,normalized growth,"locus YGR078C, strain PAC10, active compounds read low",0.708 (active)
same,normalized growth,"locus YGR135W, strain pre9, active compounds read low",0.739 (active)
same,normalized growth,"locus YGR229C, strain SMI1, active compounds read low",0.651 (active)
same,normalized growth,"locus YGR252W, strain gcn5, active compounds read low",0.705 (active)
same,normalized growth,"locus YHR013C, strain ard1, active compounds read low",0.849
same,normalized growth,"locus YHR027C, strain rpn1, active compounds read low",0.989
same,normalized growth,"locus YHR030C, strain SLT2, active compounds read low",0.911 (active)
same,normalized growth,"locus YHR079C, strain IRE1 (second series), active compounds read low",0.816 (active)
same,normalized growth,"locus YHR094C, strain hxt1, active compounds read low",0.961
same,normalized growth,"locus YHR129C, strain ARP1, active compounds read low",0.837 (active)
same,normalized growth,"locus YHR142W, strain chs7, active compounds read low",0.884
same,normalized growth,"locus YHR200W, strain rpn10, active compounds read low",0.977
same,normalized growth,"locus YIL066C, strain RNR3, active compounds read low",0.722 (active)
same,normalized growth,"locus YIL073C, strain SPO22, active compounds read low",0.739
same,normalized growth,"locus YIL125W, strain kgd1, active compounds read low",0.97
same,normalized growth,"locus YIR030C, strain dcg1, active compounds read low",0.945
same,normalized growth,"locus YJL092W, strain hpr5, active compounds read low",0.965
same,normalized growth,"locus YJL095W, strain BCK1 (second series), active compounds read low",0.985
same,normalized growth,"locus YJL095W, strain BCK1, active compounds read low",0.665 (active)
same,normalized growth,"locus YJL115W, strain asf1, active compounds read low",0.991
same,normalized growth,"locus YJL129C, strain trk1, active compounds read low",0.843 (active)
same,normalized growth,"locus YJL134W, strain LCB3, active compounds read low",0.892 (active)
same,normalized growth,"locus YJL154C, strain vps35, active compounds read low",0.984
same,normalized growth,"locus YJL164C, strain tpk1, active compounds read low",0.945
same,normalized growth,"locus YJL166W, strain qcr8, active compounds read low",0.909
same,normalized growth,"locus YJL168C, strain set2, active compounds read low",0.979
same,normalized growth,"locus YJL187C, strain SWE1 (second series), active compounds read low",0.839 (active)
same,normalized growth,"locus YJL187C, strain SWE1, active compounds read low",0.978
